Assay outcomes: PubChem BioAssay, National Center for Advancing Translational Sciences (NCATS)
D2 ag-1: HTS Assay for Allosteric Agonists of the Human D2 Dopamine Receptor: Primary Screen for Agonists. activation, % at 2 µM. AID 485358, 2010. actives 0.53% (n = 340,000). HEK293 T-REx D2 cells, calcium flux agonist mode. D(2) dopamine receptor (Homo sapiens), P14416;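 active means activation over 3 SD above normal in the single-dose calcium agonist read, cut at about 30% in these data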
Target sequence (P14416 whole entry, looked up): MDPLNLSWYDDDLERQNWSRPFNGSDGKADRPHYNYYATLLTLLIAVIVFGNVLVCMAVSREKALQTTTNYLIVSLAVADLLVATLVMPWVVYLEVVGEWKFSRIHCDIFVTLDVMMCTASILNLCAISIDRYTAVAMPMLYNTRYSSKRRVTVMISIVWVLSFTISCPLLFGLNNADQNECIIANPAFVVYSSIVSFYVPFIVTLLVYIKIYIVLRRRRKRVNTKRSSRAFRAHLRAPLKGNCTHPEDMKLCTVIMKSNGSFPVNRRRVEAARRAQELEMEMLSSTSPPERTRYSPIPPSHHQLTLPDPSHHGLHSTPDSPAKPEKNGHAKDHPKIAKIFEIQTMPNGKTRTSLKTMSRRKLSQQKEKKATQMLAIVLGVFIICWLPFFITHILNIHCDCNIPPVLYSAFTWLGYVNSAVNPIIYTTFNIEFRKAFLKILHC
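Calcium-flux readout, 1 cycle/sec over 180 s following compound pin transfer, in inducible HEK293 Trex D2 cells (force-coupled); dopamine controls included. Positive calcium responses during this window marked compounds as potential agonists.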
D2 PAM-1: HTS Assay for Positive Allosteric Modulators of the Human D2 Dopamine Receptor: Primary Screen for Potentiators; AID 485347, 2010; potentiation, % at 10 µM; actives 0.34% (n = 340,000); HEK293 T-REx D2, calcium flux, EC20 dopamine potentiation;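 active means potentiation over 3 SD above the plate norm, cut at about 30% in these data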
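Primary screen. Calcium kinetics in induced HEK293 T-REx D2 cells: compound pre-addition 180 s, EC20 dopamine, 180 s more.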
D2 ag-2: Beta-Arrestin HTS for Positive Allosteric Modulators of the Human D2 Dopamine Receptor: Agonists. D(2) dopamine receptor (Homo sapiens), P14416. DiscoveRx PathHunter D2 beta-arrestin, luminescence, 90 min; 100% = 57 uM dopamine signal. activation, % (test concentration not listed). actives 0.084% (n = 360,000); in the data active means activation above about 40%
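Agonist mode: compounds alone added to overnight-plated D2 PathHunter cells for 90 min at 37 C, with 57 uM final dopamine (EC100) defining full response. Beta-arrestin recruitment detected by chemiluminescent reagent, read after 1 h at ambient temperature.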
D2 PAM-2: Beta-Arrestin HTS for Positive Allosteric Modulators of the Human D2 Dopamine Receptor: Potentiators; actives 0.23% (n = 360,000); D(2) dopamine receptor (Homo sapiens), P14416; potentiation, % (no concentration beside the values); DiscoveRx D2 beta-arrestin cells, luminescence, 90 min; 100% = 57 uM dopamine signal; AID 624464, 2012; in the data active means potentiation above about 50%
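D2 cells co-treated with compound plus 50 nM dopamine (EC20) for 90 min at 37 deg C to detect potentiation. Beta-arrestin recruitment was read as enzyme-fragment luminescence after 1 h at ambient temperature. Full response was set by 57 uM dopamine.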
D2 antag: HTS Assay for Allosteric Antagonists of the Human D2 Dopamine Receptor: Primary Screen for Antagonists | D(2) dopamine receptor (Homo sapiens), P14416 | actives 2% (n = 340,000) | inhibition, % at 10 µM | AID 485344, 2010 | HEK293 TREx D2 cells, calcium flux, dopamine EC80; in the data active means inhibition above about 30%; inactive means below that, where a call was filed
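Tetracycline-induced HEK293 T-REx cells expressing D2 force-coupled to calcium signalling were dye-loaded, exposed to compound for 180 s, then challenged with an EC80 of dopamine; calcium flux was followed kinetically for a further 180 s.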
Numbers stand for hits; . = inactive; ? = inconclusive; / = no result given. A selection: hits, their analogues and other compounds. The true share with any hit is near 2.4%.

SMILES	D2 ag-1	D2 PAM-1	D2 ag-2	D2 PAM-2	D2 antag
COc1ccc(/C=C/c2ccncc2)c2ccccc12	.	.	.	.	45
O=C(c1ccccc1Br)N(Cc1ccccc1F)C1CCS(=O)(=O)C1 (configuration not stated)	.	.	/	/	/
O=C(CCc1ccc(O)c(O)c1)N/N=C/c1ccc2c(c1)OCO2	.	.	?	.	42
CCOc1ccccc1NC(=O)NCc1ccccc1	.	.	.	.	42
O=C(CNC(=O)c1ccc2c(c1)OCCO2)N/N=C/c1ccco1	.	.	.	.	.
COc1ccc(/C=N/Nc2nnc(C)n2N)cc1OC	.	.	?	56.7	.
COc1ccc2c(c1)CC(C1(O)C(=O)Nc3ccccc31)C2=O (configuration not stated)	.	.	.	.	.
Cc1ccc(NC(=O)c2nnn(-c3ccc4c(c3)OCCO4)c2N)cc1	.	.	.	.	60.4
COc1ccc(N(CC(=O)Nc2ccc3c(c2)OCO3)S(=O)(=O)c2ccccc2)cc1OC	.	.	.	.	.
Nc1nnc(SCC(=O)Nc2cc(C(F)(F)F)ccc2N2CCOCC2)s1	.	.	.	.	87
Cc1ccccc1OCC(=O)Nc1ccc(-c2nc3ccccc3o2)cc1	.	.	/	/	/
CCC1CC(=O)CCN1S(=O)(=O)c1ccc(C)cc1 (configuration not stated)	/	/	.	/	/
COc1cc(C(=O)O)nc2ccc([N+](=O)[O-])cc12	.	.	.	.	38.4
Cn1c(Cn2c(=O)sc3ccccc32)nnc1SCC(=O)NCc1ccco1	.	.	.	.	.
Cc1ccc2c(c1)N(CC(=O)Nc1ccccc1F)C(=O)C(C)O2 (configuration not stated)	/	/	.	.	/
COc1cc(OC)cc(C(=O)NC2CC3CCC(C2)N3Cc2ccco2)c1 (configuration not stated)	.	.	.	.	48
COc1cc2c(cc1OC)C1C/C(=N\O)C(CC(C)C)CN1CC2 (configuration not stated)	.	.	.	.	59.7
CCOc1ccc(NC(=O)CSc2nc(C)c(C(=O)Nc3ccccc3)c(-c3ccc(Cl)cc3)c2C#N)cc1	.	.	/	/	/
CCC(C)NC(=O)c1cnn2c(C)c3c(nc12)CCCC3 (configuration not stated)	.	33	.	.	.
Cc1ccc(S(=O)(=O)N(C)C)cc1NC(=S)NC12CC3CC(CC(C3)C1)C2	.	.	.	.	78
c1ccc(-c2ncnc3nc4n(c23)CCC4)cc1	.	.	.	.	34
O=C(CN1CCN(c2ccccc2F)CC1)c1c[nH]c2ccc(F)cc12	.	.	.	.	35
CCc1cccc(C)c1Nc1c(-c2cccs2)nc2nc(C)cc(C)n12	.	.	/	/	/
CCCC(=O)N1CCc2cc(-c3nc(N)sc3C)ccc21	.	.	.	.	.
C/C(=N\NC(=O)c1nnn(-c2nonc2N)c1CN1CCCCC1)c1ccccc1O	.	.	.	.	30.1
SMILES	D2 ag-1	D2 PAM-1	D2 ag-2	D2 PAM-2	D2 antag
O=C(Nc1ccc(Br)cc1)Nc1nc2c(s1)CCCCCC2	.	.	/	/	/
CC(=O)N1c2ccc(S(=O)(=O)N(C)C3CCCCC3)cc2CC1C (configuration not stated)	.	30	.	.	.
O=c1[nH]cc(NCc2ccccc2)c(=O)[nH]1	/	/	.	.	/
COc1ccc(-c2nnc(SCc3ccccn3)n2C)cc1	.	.	.	.	.
COc1cc(OC)c2c(-c3ccccc3)cc(=O)oc2c1C(CC(=O)N1CCN(c2ccccc2)CC1)c1ccc2c(c1)OCO2 (configuration not stated)	.	.	/	/	.
Cn1c(SCc2ccccc2)nnc1-c1cnccn1	.	.	.	.	37.1
O=C(CSc1ccc2ccccc2c1)NCCc1ccc(O)c(O)c1	32.2	.	100.0	?	51.2
O=C(NCCc1ccccc1)C1CC(=O)N(C2CCCC2)C1 (configuration not stated)	.	.	.	.	.
CC1CCN(c2oc(-c3ccc(F)cc3)nc2C#N)CC1	.	.	.	.	.
COCC(C)NC(=O)CSc1nnc(-c2cccc(S(=O)(=O)N3CCCCC3)c2)o1 (configuration not stated)	.	.	.	.	.
O=c1c2ccccc2nc(-c2ccoc2)n1CCc1ccccc1	.	62	.	.	.
CC1CCc2c(sc(NC(=O)COc3ccccc3C(C)(C)C)c2C#N)C1 (configuration not stated)	.	.	/	/	/
CSCCC(NC(=O)COc1ccccc1)C(=O)N1CC(C)CC(C)C1 (configuration not stated)	.	.	.	.	.
Cc1ccc([N+](=O)[O-])cc1NC(=O)Nc1onc(C)c1C	.	.	.	.	46.6
Cc1ccc(CNC(=O)c2cc(-c3ccccc3C)nn2CC2CC(c3cccnc3)=NO2)cc1 (configuration not stated)	/	/	.	.	/
CCOc1ccccc1NC(=O)CN1C(=O)COc2ccc(S(=O)(=O)NC3CCCC3)cc21	/	.	/	/	/
CCCNC(=O)CSc1nc2ccc(OCC)cc2s1	.	.	.	.	35
O=C(CN1CCSC1=O)N1CCN(S(=O)(=O)c2ccccc2)CC1	.	.	.	.	37
COCCn1c(C)cc(O)c(C(c2ccc(F)cc2)N2CCN(c3ccccc3)CC2)c1=O (configuration not stated)	.	.	/	/	/
CCOc1ccc(CCNC(=O)c2cn(-c3ccc(OC)cc3)c(=O)c3ccccc23)cc1OCC	.	.	/	/	/
